Many of the other results were omitted from the sample, so hits are more common in it than they were.
nsP2pro inh = CHIKV nsP2 protease inhibition, primary qHTS. Potency, µM (highest dose often 24.9 µM), without a hit: top-dose activity change, negative = inhibition, usual class: inhibitors. 31,000 tested, 1.1% active. Q8JUX6. FRET peptide cleavage, nsP2pro, fluorescence 1 h. AID 1964107; calls by dose curve; note: nearly all actives have a fitted effect of over 60% in size
Target sequence (Q8JUX6 whole entry, looked up): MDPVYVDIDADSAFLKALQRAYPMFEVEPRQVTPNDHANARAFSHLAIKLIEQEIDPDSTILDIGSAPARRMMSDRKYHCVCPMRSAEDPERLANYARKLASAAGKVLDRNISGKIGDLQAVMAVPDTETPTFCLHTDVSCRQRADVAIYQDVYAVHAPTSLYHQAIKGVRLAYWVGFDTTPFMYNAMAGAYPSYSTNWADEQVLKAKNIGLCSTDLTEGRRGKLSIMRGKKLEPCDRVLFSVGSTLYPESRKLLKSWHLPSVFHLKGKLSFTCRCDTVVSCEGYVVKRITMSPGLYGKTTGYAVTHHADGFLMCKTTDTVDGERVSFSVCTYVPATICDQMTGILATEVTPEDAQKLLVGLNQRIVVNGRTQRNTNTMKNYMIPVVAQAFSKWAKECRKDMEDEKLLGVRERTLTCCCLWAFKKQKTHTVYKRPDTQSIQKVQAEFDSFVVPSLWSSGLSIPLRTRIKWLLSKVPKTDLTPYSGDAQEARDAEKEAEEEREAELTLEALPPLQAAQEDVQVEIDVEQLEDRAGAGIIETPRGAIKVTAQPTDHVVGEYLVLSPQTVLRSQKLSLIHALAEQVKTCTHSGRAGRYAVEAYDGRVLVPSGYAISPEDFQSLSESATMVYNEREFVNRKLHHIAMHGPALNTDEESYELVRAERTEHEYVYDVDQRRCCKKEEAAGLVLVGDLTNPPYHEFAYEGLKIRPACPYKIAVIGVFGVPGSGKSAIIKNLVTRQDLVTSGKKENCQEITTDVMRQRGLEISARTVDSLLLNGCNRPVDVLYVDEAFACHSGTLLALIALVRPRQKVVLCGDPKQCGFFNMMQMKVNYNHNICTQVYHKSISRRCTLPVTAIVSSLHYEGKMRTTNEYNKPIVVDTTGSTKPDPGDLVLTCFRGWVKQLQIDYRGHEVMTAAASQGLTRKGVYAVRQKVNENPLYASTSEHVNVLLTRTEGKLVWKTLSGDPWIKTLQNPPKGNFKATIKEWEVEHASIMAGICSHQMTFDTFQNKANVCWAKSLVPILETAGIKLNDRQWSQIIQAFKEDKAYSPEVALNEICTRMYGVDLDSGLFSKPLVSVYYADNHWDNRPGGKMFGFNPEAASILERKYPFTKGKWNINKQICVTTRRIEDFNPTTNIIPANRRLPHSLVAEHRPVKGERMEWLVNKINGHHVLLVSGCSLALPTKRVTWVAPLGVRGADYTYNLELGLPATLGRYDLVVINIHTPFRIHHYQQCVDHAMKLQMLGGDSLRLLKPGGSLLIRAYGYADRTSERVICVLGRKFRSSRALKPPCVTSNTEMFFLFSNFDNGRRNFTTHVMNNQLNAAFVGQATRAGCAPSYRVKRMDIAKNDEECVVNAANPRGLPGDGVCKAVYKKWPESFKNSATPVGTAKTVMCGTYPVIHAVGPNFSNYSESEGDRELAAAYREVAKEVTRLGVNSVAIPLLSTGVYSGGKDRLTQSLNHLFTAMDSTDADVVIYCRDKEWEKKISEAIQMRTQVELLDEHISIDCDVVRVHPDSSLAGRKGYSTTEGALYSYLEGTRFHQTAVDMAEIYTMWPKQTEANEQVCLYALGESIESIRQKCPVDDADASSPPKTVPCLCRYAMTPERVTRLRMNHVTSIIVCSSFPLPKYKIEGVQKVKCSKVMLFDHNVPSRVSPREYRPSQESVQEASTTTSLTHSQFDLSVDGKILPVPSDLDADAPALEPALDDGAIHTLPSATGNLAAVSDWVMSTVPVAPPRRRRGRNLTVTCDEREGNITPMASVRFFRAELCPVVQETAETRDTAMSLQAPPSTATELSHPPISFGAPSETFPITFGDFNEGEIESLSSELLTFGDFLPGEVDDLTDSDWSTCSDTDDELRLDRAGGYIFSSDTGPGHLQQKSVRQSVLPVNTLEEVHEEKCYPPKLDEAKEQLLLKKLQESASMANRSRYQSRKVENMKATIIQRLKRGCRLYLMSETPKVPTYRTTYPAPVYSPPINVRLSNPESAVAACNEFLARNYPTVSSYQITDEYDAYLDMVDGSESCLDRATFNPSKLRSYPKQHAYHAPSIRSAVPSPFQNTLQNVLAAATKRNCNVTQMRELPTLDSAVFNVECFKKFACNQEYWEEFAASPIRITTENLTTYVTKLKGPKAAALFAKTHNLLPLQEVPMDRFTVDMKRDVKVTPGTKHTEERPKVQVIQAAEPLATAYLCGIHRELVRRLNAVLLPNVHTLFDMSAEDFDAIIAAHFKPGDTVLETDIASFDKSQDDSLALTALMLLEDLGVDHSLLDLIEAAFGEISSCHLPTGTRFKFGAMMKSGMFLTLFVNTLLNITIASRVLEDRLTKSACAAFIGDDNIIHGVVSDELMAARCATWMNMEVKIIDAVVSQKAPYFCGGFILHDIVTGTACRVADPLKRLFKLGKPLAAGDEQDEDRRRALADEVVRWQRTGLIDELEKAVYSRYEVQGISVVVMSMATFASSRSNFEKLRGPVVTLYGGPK
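FRET cleavage of 2.5 uM peptide 2 by 150 nM CHIKV protease domain at pH 8.0 (Tris, Tween 20). Compounds at 7 concentrations (up to 25 uM) preincubated 15 min. Fluorescence read after 1 h at room temperature.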
An asterisk follows results filed as active; i = inactive; [ ] = another dose, or the depositor's remark. % is set by controls: 0 for no effect and ±100 for the full control effect; potency is the fitted concentration of half-maximal effect.

SMILES	nsP2pro inh
O=C(c1ccc(Br)o1)N1C[C@@H](CO)[C@H](c2ccncc2)C1	i
O=C(Nc1cncnc1)c1cccs1	-2.6%
COC(=O)c1c(-c2cccs2)csc1NC(=O)c1ccc(OC)c(OC)c1	12.6µM*
CCC(=C(c1ccc(OCCN2CCCC2)cc1)c1ccc(OCCN2CCCC2)cc1)c1ccccc1	92.6%
Cc1ccnc(NC(=S)N[C@H]2CCN(c3cccc(C(F)(F)F)c3)C2)c1	i
C[C@@](Cc1ccc(O)c(O)c1)(NN)C(=O)O	11.1µM*
CCCCOc1ccc(C(=O)Nc2ccc(F)cc2F)cc1	-7.8%
CCOC(=O)C1CCN(C(=O)C(C)(C)NC(=O)Nc2ccc3sccc3c2)CC1	-1.8%
NCCCC[C@H](NC(=O)[C@@H]1CCCN1C(=O)[C@@H]1CSSC[C@H](N)C(=O)N[C@@H](Cc2ccccc2)C(=O)N[C@@H](Cc2ccccc2)C(=O)N[C@@H](CCC(N)=O)C(=O)N[C@@H](CC(N)=O)C(=O)N1)C(=O)NCC(N)=O	-12.1%
COc1ccccc1NC(=O)c1c(NCc2ccc(OC)c(OC)c2OC)sc2c1CCC2	-23.5%
O=C(NCC1CC1)C1CN(Cc2ccccc2)C(=O)N1 (stereo unspecified)	4.9%[39.2 µM]
Cc1c(C(=O)NCc2cccc(F)c2)oc2c1-c1[nH]ncc1CC2	-31.7%
Cc1ccc(CNC(=O)c2nc(SCc3ccc(C)cc3)ncc2Cl)cc1	-22.8%
COc1ccc(OC)c(S(=O)(=O)N2CCCOCCNC(=O)[C@@H]3CCCC[C@@H]32)c1	0.5%
CC(CCC1(O)OC2CC3C4CC=C5CC(O[C@@H]6O[C@H](CO)[C@@H](O[C@@H]7O[C@H](CO)[C@@H](O)[C@H](O)[C@H]7O)[C@H](O)[C@H]6O[C@@H]6O[C@@H](C)[C@H](O)[C@@H](O)[C@H]6O)CCC5(C)C4CCC3(C)C2C1C)CO[C@@H]1O[C@H](CO)[C@@H](O)[C@H](O)[C@H]1O (stereo partly specified)	-0.9%[5.1 µM]
COCc1nncn1C1CCN(S(=O)(=O)c2ccc(Br)cc2)CC1	4.9%
Cc1cccc(C(=O)Nc2cc3c(cc2N2CCCCC2)n(C)c(=O)n3C)c1	-9.0%
CCOc1ccc(C(=O)Oc2ccc(-c3nc4ccccc4[nH]3)cc2)cc1Cl	-5.4%
Cc1ccnc(NC(=S)N2CCC(c3cccc(C(F)(F)F)c3)CC2)c1	2.0%
Cc1c(C(=O)Nc2ccc(N3CCC(N4CCOCC4)CC3)c(C#N)c2)cnn1-c1ccc(Cl)cc1	-28.1%
O=C1CCCC2=C1C(c1[nH]ncc1Cl)NC(=NCc1ccco1)N2 (stereo unspecified)	-2.3%
C#C[C@]1(O)CC[C@@H]2[C@@H]3CCC4=CCCC[C@@H]4[C@H]3C(=C)C[C@@]21CC	26.7%
O=C1COCC2(CN(c3ccc(C(F)(F)F)cn3)C2)CN1c1ccc(F)cc1	-10.7%[39.2 µM]
Cc1cc(-c2nc(Nc3ccc(F)c(F)c3)c3ccccc3n2)cc(C)n1	i
O=C(NCC1CC1)C1CCc2nnc(-c3ccccn3)n21 (stereo unspecified)	-8.9%[39.2 µM]
SMILES	nsP2pro inh
CC(C)c1nc(-c2ccc(NC(=O)Nc3cccc(C(F)(F)F)c3)c3ccccc23)c2c(N)nccn12	91.1%
CCOc1cccc(CNc2ccc(O)cc2)c1OCc1ccccc1Cl	11.2µM*
Cc1cc(-c2ccc(N=Nc3ccc4c(S(=O)(=O)O)cc(S(=O)(=O)O)c(N)c4c3O)c(C)c2)ccc1N=Nc1ccc2c(S(=O)(=O)O)cc(S(=O)(=O)O)c(N)c2c1O	12.4µM*
O=c1c(NS(=O)(=O)c2cccc(F)c2)ccc2n1C[C@H]1C[C@@H]2CN(S(=O)(=O)c2ccccc2)C1	17.8%
Cn1c(=O)n(C)c2cc(N3CCCC3)c(NC(=O)Nc3ccccc3)cc21	-12.1%
CCc1ccc(NCc2cc3cc(OC)c(OC)cc3n(CC(=O)Nc3cc(C)ccc3C)c2=O)cc1	10µM*
CC12CCC3C1C(c1c(cc(O)c(C(=O)c4ccccc4)c1O)O2)C3(C)C (stereo unspecified)	24.2%
C/C(=C(\CCO)SS/C(CCO)=C(\C)N(C=O)Cc1cnc(C)nc1N)N(C=O)Cc1cnc(C)nc1N	11.1µM*
CCc1nc2c(NS(=O)(=O)c3cccnc3)cccn2n1	-6.5%
C[C@@H]1CCC2C(C)(C)[C@H](O)[C@H](O)C[C@]2(C)[C@@]12Cc1c(O)cc3c(c1O2)CN(CCCC(=O)O)C3=O (stereo partly specified)	-4.4%[10 µM]
Fc1ccc(-c2ccc(CNCCSc3nnnn3-c3ccccc3)o2)cc1	12.6µM*
O=C(NCc1nc(-c2ncccn2)no1)C1CCCN(Cc2ccco2)C1 (stereo unspecified)	-10.7%
Cc1ccc(CN2CCc3nc(C(=O)Nc4cccnc4)oc3CC2)o1	10µM*
OC[C@H]1O[C@@H](Oc2c(O)cc(O)cc2/C=C/c2ccc(O)cc2)[C@H](O)[C@@H](O)[C@@H]1O	11.7%
Cc1noc([C@@H]2CN(C(=O)c3cc(C4CC4)[nH]n3)C[C@H]2C(N)=O)n1	-13.7%
Cc1cc(-c2nnc3n2CCCCCCC3)c(C)n1-c1ccccc1	-11.1%
COc1ccc(-n2c(-c3ccccc3F)nc3c(cnn3-c3ccc(C)cc3)c2=O)cc1	11.2µM*
O=S(=O)(Nc1cnc2ccccc2c1)c1ccc(NCc2cccc(Cl)c2O)cc1	-3.6%
CCn1ccc(C(=O)N2CC[C@H](c3nc(C)no3)[C@H](NC(=O)C3CC3)C2)n1	-4.3%
COc1ccc(C2(C(=O)N3CCCC(Cn4c(C)nc5cccnc54)C3)CCCCC2)cc1 (stereo unspecified)	i
CC(C)c1nccn1CCCNC(=O)c1ccc(-c2cccc(F)c2)nc1	i
CCNC(=O)N[C@@H]1C=C[C@@H](c2c(C)nn(-c3ccc(C(C)(C)C)cc3)c2C)C1	-6.0%[39.2 µM]
CC1=C2C[C@@]3(C)C(CCC[C@@H]3C)C(O)C2(O)OC1=O (stereo partly specified)	11.1µM*
CCC(CC)Nc1nc(C)c(-c2ccc(OC(F)(F)F)cc2OC)nc1OC	15.0%
CCOC(=O)[C@H]1O[C@H]1C(=O)N[C@@H](CC(C)C)C(=O)NCCC(C)C	7.08µM*
SMILES	nsP2pro inh
COC[C@@H]1OC[C@@]2(C)C3CC[C@@H](O)[C@@H](CC(=O)NCc4cccs4)[C@]3(C)CC[C@H]2O1 (stereo partly specified)	-8.3%
CCOCCOC1CCN(C(=O)c2nn(C)c3ccccc23)CC1	i
Cc1cc(F)ccc1S(=O)(=O)Nc1cc2c(C(=O)O)c(C)oc2c2ccccc12	-25.0%
O=C(N[C@H]1CO[C@H]2[C@@H]1OC[C@@H]2Nc1nccc(-c2ccco2)n1)c1ccco1	1µM*
Cn1cc(-c2ccc3c(n2)CN(Cc2ccc(F)cc2)C(=O)CO3)cn1	-4.5%[39.2 µM]
COc1ccc(CN(Cc2ccccc2)C(=O)c2ccccc2O)cc1	-12.6%
Oc1ccc(CNc2ccc(F)cc2Cl)c2cccnc12	-12.5%
COc1ccc(NC(=O)N[C@@H]2C=C[C@@H](c3c(C)nn(CCC#N)c3C)C2)cc1	12.6µM*
Cc1cccc(Nc2ccccc2C(=O)O)c1C	1.1%
CN1CCN(c2nc3c(c(=O)[nH]2)CCN(Cc2cccnc2)CC3)CC1	i

Source: PubChem (National Center for Advancing Translational Sciences (NCATS))
